The whole screen tested about 360,000 compounds, of which about 3,900 (1.1%) were called active.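 The calls were made as follows: active = mean replicate inhibition score of at least 50 and every replicate individually at or above 50; inconclusive = only one of the two criteria met; inactive = mean below 50 and not all replicates reaching 50.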 Only a selection was taken, and actives are over-represented in it overall.
Assay: blockers of JRFL envelope-mediated fusion – HeLa-JRFL effector, CEM21 target cells, luciferase, primary screen (AID 651610);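 also: 0% = plate neutral controls and 100% = maraviroc near 300 nM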
Conditions: HeLa-JRFL Env/CEM21 cell fusion, hits give high values; at 16.7 µM unless noted

inhibition, active:
C[C@H]1CN([C@@H](C)CO)C(=O)c2ccccc2-c2ccccc2CO[C@H]1CN(C)S(=O)(=O)c1ccccc1C#N 66.4%
C[C@H](CO)N1C[C@H](C)[C@H](CN(C)C(=O)c2ccncc2)OCc2ccccc2-c2c(n(C)c3ccccc23)C1=O 59.8%
COCC(=O)N1C[C@@H](C)[C@H](OC)CN(C)C(=O)c2ccc(NC(=O)c3ccc(OC)cc3)cc2OC[C@@H]1C 58.2%
c1ccc2c(c1)OCC(CNc1ncnc3nc[nH]c13)O2 (centres undefined) 72.9% [at 12.3 µM]
CSCCC(C(=O)NC(C)(C)C)n1c(-c2ccccc2)nc2ccccc21 (centres undefined) 56.4% [at 12.3 µM]
CCc1ccc(-c2nc(SCC(=O)NC3CCCC3)n[nH]2)cc1 56.7% [at 12.3 µM]
Cn1c(=O)c2c(nc(NCCc3ccccc3)n2Cc2ccccc2)n(C)c1=O 86.6% [at 12.3 µM]
CCc1ccc(CN(C)C(=O)CCc2nnc(-c3ccc(-c4ccccc4)cc3)o2)nc1 55.8% [at 12.3 µM]
COC(=O)[C@@]12C[C@@H](CC(=O)NCc3cccc(C(F)(F)F)c3)C(=O)N(Cc3ccco3)C1=CCC(C)(C)C2 74.9% [at 12.3 µM]
O=C(CN(c1cc(C(F)(F)F)ccc1Cl)S(=O)(=O)c1ccccc1)NCc1cccnc1 85.1% [at 12.3 µM]
CCCCCCCCn1c2c(c(=N)c3c1CCC3)CCCC2 64.5% [at 12.3 µM]
Cc1nn(Cc2ccc(F)cc2)c(C)c1NC(=O)c1noc2c1CCc1ccccc1-2 57.4% [at 12.3 µM]

inhibition, inactive:
O=C(C[C@H]1C[C@H]2c3cc(NC(=O)Cc4ccncc4)ccc3O[C@H]2[C@@H](CO)O1)NCc1cccc(F)c1 3.14%
CNC[C@H]1Oc2c(NC(=O)C3CC3)cccc2C(=O)N([C@@H](C)CO)C[C@@H]1C -1.43%
CCCN1C[C@@H](C)[C@@H](OC)CN(C)C(=O)c2ccc(NC(=O)Nc3cccc(F)c3)cc2OC[C@@H]1C -6.04%
CN1C(=O)c2cc(NC(=O)c3ccc4c(c3)OCO4)ccc2OC[C@@H]2O[C@H](CC(=O)O)CC[C@H]21 -18.9%
C[C@H](CO)N1C[C@H](C)[C@H](CN(C)Cc2ccc(C(F)(F)F)cc2)OCCCC[C@H](C)Oc2ccc(NS(=O)(=O)c3ccc(Cl)cc3)cc2C1=O 18.4%
Cc1noc(C)c1S(=O)(=O)N(C)C[C@@H]1OCc2ccccc2-c2ccccc2C(=O)N([C@@H](C)CO)C[C@H]1C 28.5%
Cc1ccccc1N1CCN(C(=O)c2cccnc2)CC1 6.64% [at 12.3 µM]
C[C@@H]1CN([C@H](C)CO)C(=O)c2cc(NC(=O)c3ccncc3)ccc2O[C@H]1CN(C)Cc1ccc(Oc2ccccc2)cc1 -5.1%
C[C@H]1CCCCO[C@@H](CN(C)S(=O)(=O)c2ccc(Cl)cc2)[C@@H](C)CN([C@@H](C)CO)C(=O)c2cc(NS(=O)(=O)c3cn(C)cn3)ccc2O1 3.67%
C[C@@H]1CN([C@H](C)CO)S(=O)(=O)c2ccc(C#CCN(C)C)cc2O[C@@H]1CN(C)C 5.39%
C[C@H](O)C#Cc1cnc2c(c1)C(=O)N([C@@H](C)CO)C[C@H](C)[C@@H](CN(C)C(=O)c1ccncc1)O2 -14.6%
C[C@H]1CN([C@@H](C)CO)C(=O)c2cc(C#CC3(O)CCCC3)cnc2O[C@@H]1CN(C)C(=O)Cc1ccccc1 15.7%
CCC(=O)N1C[C@H](C)[C@@H](OC)CN(C)C(=O)c2cc(NC(=O)c3cnccn3)ccc2OC[C@@H]1C -0.896%
C[C@H](CO)N1C[C@H](C)[C@H](CN(C)S(=O)(=O)c2cccs2)Oc2ccc(NS(=O)(=O)c3ccccc3)cc2C1=O 37%
CN(C)C(=O)c1cccc(-c2ccc3n(c2=O)C[C@H]2N[C@@H]3[C@@H](C(=O)NC3CCC3)[C@@H]2CO)c1 4.81%
COc1ccc(-c2cnc3c(c2)C(=O)N([C@@H](C)CO)C[C@H](C)[C@H](CN(C)C(=O)Cc2cccnc2)O3)cc1 -3.34%
COc1ccc(CCNc2ncnc3nc[nH]c23)cc1OC 18% [at 12.3 µM]
C[C@H](CO)N1C[C@H](C)[C@@H](CN(C)S(=O)(=O)c2ccc(F)cc2)Oc2c(NC(=O)Nc3ccccc3)cccc2C1=O -4.04% [at 12.3 µM]
COc1ccc(NC(=O)Nc2ccc3c(c2)C(=O)N([C@@H](C)CO)C[C@H](C)[C@H](CN(C)S(=O)(=O)c2ccccc2)OCCCC[C@@H](C)O3)cc1 -1.8%
N#C[C@H]1[C@H](c2ccc(-c3ccccc3)cc2)[C@@H](CO)N1C(=O)Cc1ccccc1 -31.2%
Cc1ccc(S(=O)(=O)N2CCC(C(=O)N3CCCCCCC3)CC2)cc1 -2.71% [at 12.3 µM]
COCCCNC(=O)c1ccc(-c2c(C)noc2C)c2ccoc12 -11% [at 12.3 µM]
CCCN(C)C[C@H]1Oc2ncc(-c3ccccc3OC)cc2C(=O)N([C@H](C)CO)C[C@@H]1C 16.3%
C[C@H](CO)N1C[C@H](C)[C@H](CN(C)C)Oc2cc(C#CC3CC3)ccc2S1(=O)=O -1.04%
C[C@H](CO)N1C[C@H](C)[C@H](CN(C)CC2CCCCC2)Oc2c(NC(=O)c3cnccn3)cccc2C1=O -9.66%
O=C(COc1cc(Cl)c(Cl)cc1Cl)NCCc1ccccn1 -1.39% [at 12.3 µM]
CCOC(=O)N1CCN(Cc2nc(Cc3cccc(C(F)(F)F)c3)no2)CC1 -3.49% [at 12.3 µM]
C[C@@H]1CCCCO[C@@H](CN(C)Cc2ccncc2)[C@H](C)CN([C@H](C)CO)C(=O)c2cc(NC(=O)NC3CCCCC3)ccc2O1 10.4%
CC(=O)N1C[C@@H](CO)[C@@H](N(C)C(=O)C(C)(C)C)C[C@H]1c1ccccc1Br -6.57% [at 12.3 µM]
C[C@@]12C(=O)N(c3cccc(Br)c3)C(=O)N1[C@H](c1ccc(Cl)cc1)[C@@H]1C(=O)N(C3CCCCC3)C(=O)[C@@H]12 -9.25% [at 12.3 µM]
CO[C@@H]1CN(C)C(=O)c2cc(NC(C)=O)ccc2OC[C@@H](C)N(C(=O)NC2CCCCC2)C[C@H]1C 27.6%
O=C(N[C@@H]1C=C[C@H](CC(=O)N2CCCCC2)O[C@H]1CO)c1cccc(F)c1 2.78%
COc1ccc2c3c([nH]c2c1)[C@H](CO)N(C(=O)c1ccccc1)CC31CN(C(=O)Nc2cccc(F)c2)C1 12.9%
Cc1noc(C)c1NC(=O)N(C)C[C@@H]1OCCCC[C@@H](C)Oc2ccc(NC(=O)C3CCCCC3)cc2C(=O)N([C@H](C)CO)C[C@@H]1C -14%
O=C(NCc1ccncn1)[C@@H]1[C@@H](CO)[C@@H]2Cn3c(ccc(-c4ccc(F)cc4)c3=O)[C@@H]2N1CC1CC1 -1.91%
CCC(=O)N[C@H]1C=C[C@@H](CC(=O)NCC2CCCCC2)O[C@H]1CO 4.15%
C[C@H]1CN([C@@H](C)CO)C(=O)Cc2cc(NC(=O)C3CC3)ccc2O[C@H]1CN(C)C(=O)Nc1ccc(C(F)(F)F)cc1 3.78%
CN(C)CC(=O)Nc1ccc2c(c1)[C@H]1C[C@H](CC(=O)NCc3ccccc3)O[C@@H](CO)[C@H]1O2 -29.2%
CC(=O)Nc1ccc(C(=O)/C=C/c2ccc[nH]2)cc1 3.48% [at 12.3 µM]
O=C(CN1CCOCC1)Nc1ccc(NC(=O)CN2CCOCC2)c(Cl)c1 -13.8% [at 12.3 µM]
C[C@H]1CCCCO[C@@H](CN(C)Cc2ccc(C(=O)O)cc2)[C@@H](C)CN([C@@H](C)CO)C(=O)c2cc(NS(C)(=O)=O)ccc2O1 18.6%
COc1ccccc1NC(=O)CSc1nnc(Cn2nnc(-c3ccccc3)n2)n1-c1ccccc1 -41.2% [at 12.3 µM]
CC1=C(C(=O)N2CCOCC2)CC(CC(=O)NCC2CCCCC2)C(=O)N1Cc1ccc(F)cc1 (centres undefined) 6.87% [at 12.3 µM]
C[C@H](CO)N1C[C@H](C)[C@@H](CN(C)C(=O)Nc2ccc3c(c2)OCO3)Oc2ccc(NS(=O)(=O)c3ccc(Cl)cc3)cc2CC1=O -30.5%
Cc1noc(C)c1NC(=O)N[C@H]1CC[C@H](CC(=O)N2CCCCC2)O[C@@H]1CO 4.43%
O=C(c1ccc(C(F)(F)F)cc1)N1CCC(=O)N([C@H](COCc2ccccc2)Cc2ccccc2)CC1 -5.07% [at 12.3 µM]
COc1cc(/C=C(/NC(=O)c2ccc(Cl)cc2Cl)C(=O)O)cc(OC)c1OC 4.88% [at 12.3 µM]
C[C@H](CO)N1C[C@H](C)[C@H](CN(C)Cc2cccnc2)Oc2ncc(C3=CCCC3)cc2C1=O 0.845%
C[C@@H]1CCCCO[C@@H](CN(C)S(=O)(=O)c2cn(C)cn2)[C@@H](C)CN([C@H](C)CO)C(=O)c2cc(NC(=O)c3ccncc3)ccc2O1 26.2%
C[C@@H]1CN([C@H](C)CO)C(=O)Cc2cc(NC(=O)Cc3ccccc3)ccc2O[C@H]1CN(C)S(=O)(=O)c1cccs1 25.8%
O=C1C=C(c2cc(C(F)(F)F)cc(C(F)(F)F)c2)C[C@@H](c2ccc3c(c2)OCO3)C1 14.8% [at 12.3 µM]
O=C1NC(c2ccccc2)Oc2ccccc21 (centres undefined) -8.85% [at 12.3 µM]

From PubChem BioAssay AID651610 (Broad Institute, 2012)
